Data on 75 compounds can be found in the supplement of paper PMC11150407.

Counter-ions that a name gives are not always drawn. In all, about 2,100 compounds went through this assay and about 180 (8.6%) showed an effect of 50% or more. Only a selection was taken, and strong results are over-represented in it overall.

The test system of this assay is MOLM1 and UCSD/AML1 (averaged). In words: cell viability relative to DMSO control (POC); higher = less growth inhibition. Particulars: 1 µM; 72 h. On the procedure:
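Primary viability screen in the 3q26 EVI1-high AML cell lines MOLM1 and UCSD/AML1 (1.5e3 cells/well, 384-well), compounds at 1 uM for 72 h. ATP CellTiter-Glo read-out given as percent of viable cells over DMSO control (POC), averaged over duplicates. DMSO was the negative control and 5 uM etoposide the positive control. This mapping covers the MicroSource Spectrum and Selleck anticancer libraries (drug names).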
In general, cell viability refers to a read-out of living cells in per cent, often relative to untreated cells. In the case of `CC[C@H](C)[C@H](N)C1=N[C@H](C(=O)N[C@@H](CC(C)C)C(=O)N[C@H](CCC(=O)O)C(=O)N[C@H](C(=O)N[C@H]2CCCCNC(=O)[C@H](CC(N)=O)NC(=O)[C@@H](CC(=O)O)NC(=O)[C@H](Cc3cnc[nH]3)NC(=O)[C@@H](Cc3ccccc3)NC(=O)[C@H]([C@@H](C)CC)NC(=O)[C@@H](CCCN)NC2=O)[C@@H](C)CC)CS1`, the cell viability came to 94.8%.
With `CC(C)C[C@@H]1NC(=O)[C@H](CCCN)NC(=O)[C@H](C(C)C)NC(=O)[C@H](Cc2ccc(O)cc2)N[C@@H](CCC(=O)O)C(=O)N[C@@H](CC(N)=O)C(=O)[C@@H](Cc2ccccc2)NC(=O)[C@H](Cc2ccccc2)NC(=O)[C@@H]2CCCN2C(=O)[C@@H](Cc2ccccc2)NC1=O`, the cell viability is 13%.
Consider `CC1=C(CCC(=O)O)c2cc3[nH]c(cc4nc(cc5[nH]c(cc1n2)c(C)c5C(C)O)C(C)=C4C(C)O)c(C)c3CCC(=O)O` (stereo not given), for which the cell viability stood at 107%.
As to `COc1cc(O)c2c(c1)C(=O)c1cc(C)cc(O)c1C2=O`, the cell viability is 94.9%.
In the case of `O=C(/C=C/c1ccc(O)c(O)c1)O[C@H](Cc1ccc(O)c(O)c1)C(=O)O`, the cell viability amounted to 104%.
Consider `CNC(=O)c1cc(Oc2ccc(NC(=O)Nc3cc(C(C)(C)C)nn3-c3ccc4ncccc4c3)c(F)c2)ccn1` [DCC-2036 (Rebastinib)], for which the cell viability is 24.6%.
In the case of `CNC(=O)c1cc(Oc2ccc(NC(=O)Nc3ccc(Cl)c(C(F)(F)F)c3)c(F)c2)ccn1` [Regorafenib (BAY 73-4506)], the cell viability came out at 28.9%.
Next, `Cc1ccc(-n2nc(C(C)(C)C)cc2NC(=O)Nc2ccc(OCCN3CCOCC3)c3ccccc23)cc1` [BIRB 796 (Doramapimod)]: 85.1%; `CNC(=O)c1cc(Oc2ccc(NC(=O)Nc3ccc(Cl)c(C(F)(F)F)c3)cc2)ccn1` [Sorafenib (Nexavar)]: 59.7%; `Cc1cc(OC(=O)c2c(C)cc(O)cc2O)cc(O)c1C(=O)O`: 103%.
Take `Nc1ccccc1C(=O)CC(N)C(=O)O` (stereo not given): the cell viability worked out at 98.1%.
For the compound `CC(C)=CCC[C@@H](C)[C@@H]1CC[C@]2(C)C3=C(CC[C@@]12C)[C@@]1(C)CC[C@H](O)C(C)(C)[C@@H]1CC3`, the cell viability turned out to be 97.6%.
Turning to `COc1cc(OC)c2ccc(=O)oc2c1`, the cell viability was 99.1%.
For `COc1cc(OC)c2c(c1Cl)O[C@@]1(C(=O)CC(=O)C[C@H]1C)C2=O`, the cell viability was determined as 102%.
On to `Cc1ccc(C(=O)Nc2ccc(CN3CCN(C)CC3)c(C(F)(F)F)c2)cc1C#Cc1cnc2cccnn12`, for which the cell viability was found to be 4.31%.
Take `CS(=O)(=O)N1CCN(Cc2cc3nc(-c4cccc5[nH]ncc45)nc(N4CCOCC4)c3s2)CC1` [Pictilisib (GDC-0941)]: the cell viability turned out to be 51.1%.
Take `CC1(C)C(=O)C=C[C@]2(C)[C@H]3CC[C@@]4(C)[C@H](c5ccoc5)OC(=O)[C@H]5O[C@]54[C@]3(C)C(=O)C[C@@H]12`: the cell viability amounted to 84.7%.
For the compound `COc1ccc2c(c1)O[C@H]1c3ccc(OC)cc3OC[C@@H]21`, the cell viability is 105%.
`Cc1cc2c(F)c(Oc3ncnn4cc(OC[C@@H](C)O)c(C)c34)ccc2[nH]1`: the cell viability is 89.6%.
As for `Oc1cc(O)c2c(c1)O[C@H](c1ccc(O)c(O)c1)[C@H](O)C2`, the cell viability is 96.7%.
As to `O=C(Nc1cccnc1)N1CCC(Cc2cccc(Oc3ccc(C(F)(F)F)cn3)c2)CC1`, the cell viability stood at 56.7%.
Turning to `O=C(O)c1cccnc1`, the cell viability is 95%.
In the case of `O=C(/C=C/c1cccnc1)NCCCCC1CCN(C(=O)c2ccccc2)CC1`, the cell viability was 12%.
Regarding `COc1c(O)cc(O)cc1O`, the cell viability was 98.8%.
In the case of `O=C(O)CC[C@H]1CC[C@@](c2cc(F)ccc2F)(S(=O)(=O)c2ccc(Cl)cc2)CC1`, the cell viability came to 71%.
Take `Cc1cccc2c3c(ccc12)C1=C(C(=O)C3=O)[C@@H](C)CO1`: the cell viability amounted to 98.4%.
For `CC1(C)CCC(c2ccc(Cl)cc2)=C(CN2CCN(c3ccc(C(=O)NS(=O)(=O)c4ccc(N[C@H](CCN5CCOCC5)CSc5ccccc5)c(S(=O)(=O)C(F)(F)F)c4)cc3)CC2)C1` [ABT-263 (Navitoclax)], the cell viability stood at 6.23%.
Take `CN(C)CC[C@H](CSc1ccccc1)Nc1ccc(S(=O)(=O)NC(=O)c2ccc(N3CCN(Cc4ccccc4-c4ccc(Cl)cc4)CC3)cc2)cc1[N+](=O)[O-]`: the cell viability turned out to be 32.3%.
Next, `NC1(C(=O)O)CCC1`: 102%; `OC[C@H]1O[C@@](CO)(O[C@H]2O[C@H](CO)[C@@H](O)[C@H](O)[C@H]2O)[C@@H](O[C@H]2O[C@H](CO)[C@@H](O)[C@H](O)[C@H]2O)[C@@H]1O`: 103%.
In the case of `CC(C)=CCc1c(O)cc2occ(-c3ccc4c(c3)OCO4)c(=O)c2c1O`, the cell viability was 100%.
On to `C[C@@H]1CC[C@H]2[C@](C)(CO)[C@@H](O)CC[C@]2(C)[C@@]12CC[C@@](CO)(CCO)O2`, for which the cell viability was 89.3%.
As to `C[C@@H]1O[C@@H](O[C@H]2[C@H](Oc3cc(O)c4c(=O)cc(-c5ccc(O)cc5)oc4c3)O[C@H](CO)[C@@H](O)[C@@H]2O)[C@H](O)[C@H](O)[C@H]1O`, the cell viability is 110%.
Consider `Sc1nc2ccccc2s1`, for which the cell viability was 115%.
As for `C=CC(C)(O)CCC1C(=C)CC(O)C2C(C)(C)CCCC12C` (stereo not given), the cell viability came out at 105%.
Consider `CC[C@]1(O)C[C@H]2CN(CCc3c([nH]c4ccccc34)[C@@](C(=O)OC)(c3cc4c(cc3OC)N(C=O)[C@H]3[C@@](O)(C(=O)OC)[C@H](OC(C)=O)[C@]5(CC)C=CCN6CC[C@]43[C@@H]65)C2)C1` [Vincristine Sulfate], for which the cell viability was found to be 7.83%.
Then `CC[C@]1(O)C[C@H]2CN(CCc3c([nH]c4ccccc34)[C@@](C(=O)OC)(c3cc4c(cc3OC)N(C=O)[C@H]3[C@@](O)(C(=O)OC)[C@H](OC(C)=O)[C@]5(CC)C=CCN6CC[C@]43[C@@H]65)C2)C1`, with 11.3%; and `CC[C@]1(O)C[C@@H]2CN(CCc3c([nH]c4ccccc34)[C@@](C(=O)OC)(c3cc4c(cc3OC)N(C)[C@H]3[C@@](O)(C(=O)OC)[C@H](OC(C)=O)[C@]5(CC)C=CCN6CC[C@]43[C@@H]65)C2)C1` [Vinblastine], with 8.43%; and `CC[C@]1(O)C[C@@H]2CN(CCc3c([nH]c4ccccc34)[C@@](C(=O)OC)(c3cc4c(cc3OC)N(C)[C@H]3[C@@](O)(C(=O)OC)[C@H](OC(C)=O)[C@]5(CC)C=CCN6CC[C@]43[C@@H]65)C2)C1`, with 7.14%.
Turning to `COc1ccc2c(=O)c(-c3ccc(O)cc3)coc2c1`, the cell viability was determined as 84.7%.
Turning to `CC(C)c1c(O)ccc2c1CC[C@H]1C(C)(C)CCC[C@]21C`, the cell viability worked out at 90.4%.
For `COC(=O)C(O)c1ccccc1` (stereo not given), the cell viability was found to be 106%.
With `O=c1cc(-c2ccc(O)cc2)oc2cc(O[C@@H]3O[C@H](CO)[C@@H](O)[C@H](O)[C@H]3O[C@@H]3OC[C@](O)(CO)[C@H]3O)cc(O)c12`, the cell viability came to 119%.
As for `COc1ccc2c(=O)c(CC(=O)O)coc2c1`, the cell viability was determined as 98.6%.
Consider `N=C(N)NC(=N)Nc1ccccc1`, for which the cell viability was 99.7%.
On to `O=C(O)c1nc2cc(Cl)c(Cl)cc2nc1O`, for which the cell viability came to 98.3%.
On to `CC(C)CCC[C@@H](C)[C@H]1CC[C@H]2[C@@H]3CC[C@H]4C[C@H](O)CC[C@]4(C)[C@H]3CC[C@]12C`, for which the cell viability came to 110%.
Consider `Cc1ccc(S(=O)(=O)C=CC#N)cc1`, for which the cell viability was determined as 1.01%.
In the case of `Cc1ccc(O)c([C@H](CCN(C(C)C)C(C)C)c2ccccc2)c1`, the cell viability was 92.5%.
On to `C=CC[S+]([O-])C[C@H](N)C(=O)O` (mixture of isomers), for which the cell viability is 89.6%.
With `CCN(CC)C(=S)SSC(=S)N(CC)CC` [Disulfiram (Antabuse)], the cell viability was determined as 1.33%.
Then `CCN(CC)C(=S)SSC(=S)N(CC)CC`, with 5.82%.
Next, `CC1=CC(=O)[C@H]2C(C)(C)CCC[C@]2(C)[C@@]1(O)CCc1ccoc1`: 110%.
Turning to `COC(=O)CC[C@@H](C)[C@H]1CC[C@H]2[C@@H]3[C@H](O)C[C@@H]4C[C@H](O)CC[C@]4(C)[C@H]3C[C@H](O)[C@]12C`, the cell viability stood at 95.2%.
On to `C[C@@H]1CCN(C(=O)CC#N)C[C@@H]1N(C)c1ncnc2[nH]ccc12`, for which the cell viability stood at 72.1%.
As for `O=C(O)c1cc(-c2ccc(F)cc2F)ccc1O`, the cell viability stood at 112%.
Regarding `CNC(=O)c1ccccc1Sc1ccc2c(/C=C/c3ccccn3)n[nH]c2c1` [Axitinib], the cell viability is 19.1%.
With `C[C@H]1CC2C3CCC4=CC(=O)C=C[C@]4(C)[C@@]3(F)[C@@H](O)C[C@]2(C)[C@@]1(O)C(=O)COP(=O)(O)O` (stereo not given in full), the cell viability was 72.3%.
As to `COc1c(-c2coc3cc4c(cc3c2=O)CC(OC(C)=O)C(C)(C)O4)ccc2c1C=CC(C)(C)O2` (stereo not given), the cell viability is 88.7%.
Then `Fc1cc(-c2cccc3ncc(-c4cnn(C5CCNCC5)c4)nc23)cc(F)c1CN1CCOCC1`, with 24.6%; and `CCC(C(N)=O)c1ccccc1` (stereo not given), with 109%.
As to `COc1cc(O)ccc1C(C)=O`, the cell viability was found to be 97.9%.
With `CC(C)=CCC1=C(O)C(=O)c2ccccc2C1=O`, the cell viability amounted to 118%.
As for `N[C@@H](CSCSC[C@H](N)C(=O)O)C(=O)O`, the cell viability was 99.3%.
Consider `CC(=O)NCC(=O)N1[C@@H]2CC[C@H]1c1ccc(Nc3ncc(C(F)(F)F)c(NC4CCC4)n3)cc12`, for which the cell viability was determined as 20.2%.
Then `CS(=O)(=O)c1cccc(CNc2nc(Nc3ccc4c(c3)CCC(=O)N4)ncc2C(F)(F)F)c1`, with 83.3%; and `CN(c1ncccc1CNc1nc(Nc2ccc3c(c2)CC(=O)N3)ncc1C(F)(F)F)S(C)(=O)=O`, with 58.6%.
Turning to `CC(=O)/C=C\[C@@H]1[C@@]2(C)CCCC(C)(C)C2CC[C@@]1(C)O` (stereo not given in full), the cell viability amounted to 99.2%.
In the case of `COc1cc2c(cc1OC)-c1c(oc3cc(O)cc(O)c3c1=O)CO2`, the cell viability is 103%.
Then `COC1=C(O)C(=O)c2c(cc3oc(C(C)=O)c(O)c3c2O)C1=O`, with 86.8%.
Then `CCCCC(=O)Oc1ccccc1C(=O)O`, with 115%; and `COC(=O)C[C@H]1C(C)(C)[C@@H](OC(C)=O)[C@@H]2CC3C4CC(=O)O[C@@H](c5ccoc5)[C@]4(C)CCC3[C@@]1(C)C2=O` (stereo not given in full), with 88.1%; and `CCCCOc1ccc(C(=O)CCN2CCCCC2)cc1`, with 104%.
As to `Cc1cnc(Nc2ccc(OCCN3CCCC3)cc2)nc1Nc1cccc(S(=O)(=O)NC(C)(C)C)c1`, the cell viability was 13%.
Consider `CC1(C)[C@@H](O)CC[C@]2(C)[C@H]3C(=O)C=C4[C@@H]5C[C@@](C)(C(=O)O)CC[C@]5(C)CC[C@@]4(C)[C@]3(C)CC[C@@H]12`, for which the cell viability is 95.5%.
